Data as given in PubChem BioAssay AID1778 (Sanford-Burnham Center for Chemical Genomics, 2009).
Values joined by “and” are separate entries in the source; they are usually repeats but may differ in a detail not shown here. Identical values can stand only once. The whole screen tested about 290,000 compounds, of which about 260 (0.09%) were called active. What follows is part of a selection rich in actives, with near analogues and random picks from the rest. Measured potencies and affinities stand elsewhere. Unmarked numbers belong to inactive results. Rule as the data show it: active = inhibition above about 50%; inactive = the rest.

These compounds were tested against Kappa-type opioid receptor (Homo sapiens) (UniProt P41145) (assay: kappa opioid receptor blockers – cell-based, luminescence, uHTS (AID 1778)). Conditions: KOR beta-arrestin recruitment, antagonist mode, stronger effect = higher value; at 10 µM unless noted.
Sequence of Kappa-type opioid receptor (Homo sapiens) (P41145 whole entry, looked up): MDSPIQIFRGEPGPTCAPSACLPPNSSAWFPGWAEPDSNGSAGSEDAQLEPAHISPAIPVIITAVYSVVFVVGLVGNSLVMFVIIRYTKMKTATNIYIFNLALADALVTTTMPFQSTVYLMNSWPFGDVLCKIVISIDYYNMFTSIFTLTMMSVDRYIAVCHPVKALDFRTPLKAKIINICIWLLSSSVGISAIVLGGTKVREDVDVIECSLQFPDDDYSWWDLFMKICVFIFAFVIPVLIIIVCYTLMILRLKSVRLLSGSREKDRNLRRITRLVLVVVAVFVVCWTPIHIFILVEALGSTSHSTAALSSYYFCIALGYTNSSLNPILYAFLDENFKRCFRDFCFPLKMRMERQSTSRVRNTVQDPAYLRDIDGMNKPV
`CN1N=C(C(=O)N2CCc3c([nH]c4ccccc34)C2c2ccccc2Cl)CCC1=O` (centres undefined) showed an inhibition of -7%. Compound `CN(C)c1ccc(P(=O)(Nc2cccc(C(F)(F)F)c2)N2CCOCC2)c(NC(=O)c2cccs2)c1` (centres undefined) has an inhibition of 41.3%. With `COc1ccccc1N1CCN(C(=O)c2cnn3cccnc23)CC1` the inhibition was 24.4%. For `O=C(Sc1cccc2cccnc12)c1ccc(F)cc1`, the inhibition was 73.6% (active). Compound `CCOC(=O)c1nn(-c2ccccc2C)c2nc(CC(C)C)c(C#N)c(=O)n12` has an inhibition of -35.8%. Compound `Cc1cc(C)nc(Nc2nc3ccccc3o2)n1` has an inhibition of 17.6%. In the case of `Cc1ccc(O)c(CO)n1`, the inhibition is reported as 0.6%. `Clc1cc2cccnc2c2ccccc12` gave an inhibition of 1.4%. In the case of `Cc1ccc(-c2nnc(SCC(N)=O)n2C)cc1`, the inhibition is reported as -13.4% [at 20 µM]. Work on `COc1ccc(C(c2nnnn2C2CCCC2)N2CCC(C)CC2)cc1` (centres undefined) yielded an inhibition of -3%. `Oc1ccc(Nc2ccnc3cc(Cl)ccc23)cc1` was tested, and the inhibition was 25.2%. Compound `CC1CC2=C(NC(=S)NC2c2cccc(F)c2)/C(=C/c2cccc(F)c2)C1` (centres undefined) has an inhibition of 4.5%. For `Cc1ccc2oc(Nc3nc(C)c(C)c(C)n3)nc2c1`, the inhibition was 6.8%. `COC(=O)CC(N)c1ccc(OC)c2ccccc12` (centres undefined) showed an inhibition of 15.2%. Work on `CC(=O)OCCCNc1cc(Sc2nc3ccccc3s2)c2nonc2c1[N+](=O)[O-]` yielded an inhibition of -22.9%. With `O=C(CNCCc1ccc(F)cc1)Nc1cc(F)ccc1F` the inhibition was -1.9%. `C/C(=N\NC(=O)C1COc2ccccc2O1)c1ccc(C)o1` (centres undefined) was tested, and the inhibition was 13.3%. With `COc1ccccc1N=Nc1ccc(O)c2ncccc12` the inhibition was -19.2%. For `CN(C(=O)c1ccc(S(=O)(=O)c2cccc(Cl)c2)c([N+](=O)[O-])c1)C1CCCCC1`, the inhibition was -8.7%. In the case of `Oc1c(C(c2ccccc2Cl)N2CCCC2)ccc2cccnc12` (centres undefined), the inhibition is reported as 57.9% (active). `Oc1[nH]c2ccc(Br)cc2c1N=NC(=S)N1CCOCC1` gave an inhibition of 49.6%. `CCOC(=O)C1CCN(S(=O)(=O)c2cc(C(=O)N3CCCCC3)ccc2OC)CC1` was tested, and the inhibition was 2.3%. Work on `Cc1nc2scc(-c3ccccc3)c2c(=O)n1N` yielded an inhibition of -2.3%. Compound `CCOC(=O)C1=C(CSc2nc(-c3ccncc3)ccc2C#N)OC(N)=C(C#N)C1c1ccc(OC)cc1` (centres undefined) has an inhibition of -4.9%. With `O=C(O)CSc1cccc2cccnc12` the inhibition was -59.2% and -13%. In the case of `N=C1SC(c2ccccc2)C(=O)N1c1ncc(Cc2ccccc2)s1` (centres undefined), the inhibition is reported as 1.3%. `Cn1cccc1CNC(=S)Nc1ccccc1Cl` was tested, and the inhibition was 28.1%. Compound `Cc1ccc(C(=O)Nc2nnc(-c3ccco3)o2)cc1` has an inhibition of 14.7%. Work on `Cc1ccc(Cc2cnc(N3C(=N)SC(c4ccccc4)C3=O)s2)cc1` (centres undefined) yielded an inhibition of 37.3%. With `O=C1CCC([N+](=O)[O-])C(c2ccc(Cl)cc2)N1` (centres undefined) the inhibition was -23.8%. Compound `COc1ccc(C(=O)/C=C/C(=O)N(Cc2ccc3c(c2)OCO3)C(C(=O)NC2CCCCC2)c2ccncc2)c(O)c1` (centres undefined) has an inhibition of 15.5%. With `Cc1ccc(S(=O)(=O)NN)c(C)c1N1CCCC1=O` the inhibition was 24.2%. `COc1ccc(NC(=O)/C(Cl)=C(/Cl)S(=O)(=O)Cc2ccc(C)cc2)cn1` gave an inhibition of 47.9%. In the case of `CC1=C(C(=O)Nc2ccccc2C)C(c2ccccc2)NC(=O)N1` (centres undefined), the inhibition is reported as -32.2%. Work on `COc1ccc2nc(N3C(=O)CNC3=S)sc2c1` yielded an inhibition of 59.9%. `CC(CCc1ccccc1)NC(=O)c1ccc(NC(=O)c2ccc(Cl)cc2Cl)cc1` (centres undefined) was tested, and the inhibition was 26.3%. Work on `O=C(CC1C(=O)NCCN1Cc1cccc(Oc2ccccc2)c1)NCCCn1cccn1` (centres undefined) yielded an inhibition of -2.5%. In the case of `O=C(NC1CC2CCCC(C1)N2Cc1ccccc1)c1cccc(Cl)c1` (centres undefined), the inhibition is reported as 13.7% [at 20 µM]. In the case of `O=C(NCC1CCCO1)C(c1ccc(F)cc1)N(Cc1ccc2c(c1)OCO2)C(=O)c1ccc(CN2CCOCC2)o1` (centres undefined), the inhibition is reported as -17.9% [at 20 µM]. With `O=C(O)CCC(=O)N1N=C(c2cccs2)CC1c1cccc([N+](=O)[O-])c1` (centres undefined) the inhibition was -24.4% [at 20 µM]. With `COc1ccccc1CCNC(=O)C(=O)NCC1OCCN1S(=O)(=O)c1cc(F)ccc1F` (centres undefined) the inhibition was -43.3% [at 20 µM]. `O=C(Nc1cccc(C(F)(F)F)c1)Oc1ccc(Cl)c2cccnc12` was tested, and the inhibition was 65.4% (active). `Cc1ccc(C(=O)O)cc1-n1c(=O)n(Cc2ccccc2)c(=O)c2[nH]cnc21` gave an inhibition of -9.2%. With `Cc1ccc(N=Nc2ccc(O)c3ncccc23)cc1` the inhibition was -2.4%. `COC(=O)c1cn(NC(=O)/C=C/c2cc(OC)ccc2OC)c(=O)c2ccccc12` showed an inhibition of -8.8%. With `CCN(CC)S(=O)(=O)c1cc(OC)ccc1N=Nc1ccc(O)c2ncccc12` the inhibition was -5.1%. For `O=C1/C(=C/c2cccnc2)SC(=S)N1c1ccc(O)cc1`, the inhibition was 30.3%. `CCCSc1cc(NCCOC(=O)CCC)c([N+](=O)[O-])c2nonc12` showed an inhibition of -2.8%. `Cc1cc2nnc(SCC(=O)Nc3cc(S(=O)(=O)N4CCOCC4)ccc3Cl)n2c2ccccc12` showed an inhibition of -21.8%. `COc1ccc(NC(=O)C(Cl)=C(Cl)Cl)cn1` was tested, and the inhibition was 8%. In the case of `Cc1ccc(NC(=O)c2ccc(Nc3c([N+](=O)[O-])cc([N+](=O)[O-])cc3[N+](=O)[O-])cc2)cc1`, the inhibition is reported as 1.3%. Compound `C/C(=N\NC(=O)C1COc2ccccc2O1)c1cccs1` (centres undefined) has an inhibition of -9.2%. `Nc1n[nH]c2cc(=O)n(-c3ccc(Cl)cc3)nc12` was tested, and the inhibition was -68.5% [at 20 µM]. For `CN(c1ccccc1)S(=O)(=O)c1ccc(NC(=O)c2nc(S(C)(=O)=O)ncc2Cl)cc1`, the inhibition was 35.2%. Work on `O=C(CNC(=O)c1ccco1)OCC(=O)c1ccc(Br)cc1` yielded an inhibition of -35%. `COC(=O)CSc1nc2sc3c(c2c(=O)n1-c1ccc(OC)cc1)CCN(C)C3` was tested, and the inhibition was -14.3%. Compound `Cc1cc(C(C)(C)C)oc1C(=O)N(CC(=O)NC1CCCC1)Cc1ccccc1Cl` has an inhibition of 0.8%. `Cc1[nH]nc2c1C(c1ccccc1F)CC(=O)N2` (centres undefined) gave an inhibition of -21.3%. `Cc1ccc(OCc2ccccc2C)c([N+](=O)[O-])n1` was tested, and the inhibition was -33%. `CCOc1ccccc1C(=O)NC1CC2CCCC(C1)N2Cc1ccccc1` (centres undefined) showed an inhibition of 5.8%. In the case of `O=C(Cn1c(=O)c2cccn2c2cccnc21)NCCCN1CCN(c2ccc(F)cc2)CC1`, the inhibition is reported as -19.4%. Compound `Cc1ccc2ccc3ccc(C)nc3c2n1` has an inhibition of -8.8% [at 20 µM]. `COc1ccc(-c2nc(C)sc2CC(=O)O)cc1` was tested, and the inhibition was -5.7%. Work on `CCNC(=S)N=Nc1c(O)n(Cc2ccc(Cl)cc2)c2ccccc12` yielded an inhibition of -4.3%. Work on `O=c1cc(-c2ccccc2)[nH]n1-c1nc2ccccc2[nH]1` yielded an inhibition of 11.5%. `CCCC(=O)OCCNc1cc(SCCC(=O)OC)c2nonc2c1[N+](=O)[O-]` gave an inhibition of -12.2%. `Cc1ccccc1N(C(=O)Cn1nnc(-c2cccs2)n1)C(C(=O)NCCC(C)C)c1ccco1` (centres undefined) showed an inhibition of 23.7%. In the case of `CCOc1cc(/C=N/NC(=O)C(=O)NCCCOC(C)C)cc(Br)c1O`, the inhibition is reported as 4.9%. For `Clc1ccc(SCc2cc(N3CCOCC3)nc(-c3ccccn3)n2)cc1`, the inhibition was 10.2%. `COc1ccc(NC(=O)CSc2nnnn2-c2ccc(OC)cc2)cc1` gave an inhibition of -1.3%. `O=C(Nc1nc2ccc(S(=O)(=O)N3CCCC3)cc2s1)c1ccccn1` gave an inhibition of -85.6%. `CC1(C)CC(=O)C(N=Nc2cccc(S(=O)(=O)N3CCOCC3)c2)=C(O)C1` was tested, and the inhibition was -0.5%. `O=C(N/N=C/c1ccoc1)c1cc(Br)ccc1O` was tested, and the inhibition was -13.2%. Compound `CCOCCCNC(=O)C(c1ccc(C)cc1)N(Cc1ccc2c(c1)OCO2)C(=O)CNC(C)=O` (centres undefined) has an inhibition of -0.2%. `CN(C(=O)COC(=O)c1cc2c(s1)CCCCC2)C1CCS(=O)(=O)C1` (centres undefined) showed an inhibition of 31.3%. `O=C(OCn1ncc(Cl)c(Cl)c1=O)c1ccc(F)cc1` showed an inhibition of 5.2%. Work on `CCOC(=O)N1CCN(c2cc(NCCC(=O)O)c3c4c(onc24)-c2ccccc2C3=O)CC1` yielded an inhibition of -32.6%. In the case of `O=C(NCc1ccccn1)C(=O)NN=C1CCCCCCCCCCC1`, the inhibition is reported as -9.2% [at 20 µM]. `COc1ccc(-c2c(C)[nH]n3c(=O)c(Cc4ccccc4)c(C)nc23)cc1` gave an inhibition of -5.1%. `COCCn1c(SCC(=O)N2CCCC2)nnc1-c1ccco1` showed an inhibition of 10.6%. Work on `CC(C(=O)O/N=C(\N)c1ccccn1)c1ccc([N+](=O)[O-])cc1` (centres undefined) yielded an inhibition of -1.4%. Work on `O=C(CSc1cccc2cccnc12)N/N=C/c1ccc(F)cc1` yielded an inhibition of 17.3%. Work on `C/C(=N\NC(=O)c1ccccc1)c1cccc(Br)c1` yielded an inhibition of 21.6%. `COc1cc(/C=C2\SC(=S)N(NC(=O)c3ccc(O)cc3)C2=O)ccc1O` gave an inhibition of 47.2%. For `Cc1nn(-c2ccc(N3CCCCC3)nn2)c(C)c1CCC(=O)Nc1ccc(F)c(F)c1`, the inhibition was -31.5%. Compound `CCCN1C2CCCC1CC(NC(=O)c1ccccc1OCC)C2` (centres undefined) has an inhibition of 12%. With `CC1(C)Cc2c(sc3c4nnnn4c4nnnn4c23)CO1` the inhibition was 56.4% (active). In the case of `CC(C)C(C(=O)NC(C)(C)C)N1C(=O)c2ccccc2C1=O` (centres undefined), the inhibition is reported as -6.7%. In the case of `O=C(NNC1=Nc2ccccc2SC1)c1ccc(F)cc1`, the inhibition is reported as 30.4%. With `CCN(CC)CCCN=Cc1c(-c2ccccc2)[nH]n(-c2nc3ccccc3s2)c1=O` the inhibition was 2.1%. `CCCSc1cc(NCCOC(C)=O)c([N+](=O)[O-])c2nonc12` gave an inhibition of -12.8%. In the case of `Cc1oc2c(c(=O)c1C)C(=O)CC(c1ccccc1)C2` (centres undefined), the inhibition is reported as -21.1%. Work on `O=C(Nc1cccc2c1CCCC2)c1cc([N+](=O)[O-])cc([N+](=O)[O-])c1` yielded an inhibition of -11.2%. For `N#Cc1ccc(NC(=O)CSc2cn[nH]n2)cc1`, the inhibition was -56.1%.
